# Compounds with a hit are over-represented: about 11% of the library has one in this group of screens.
# Pf growth 96h: P. falciparum growth inhibition at 96 hour, primary screen for plastid delayed-death inhibitors. P. falciparum luciferase reporter growth, 96 h. Potency, µM (highest dose often 28.7 µM), hits mostly inhibitors. 320,000 tested, 6.9% active. AID 504834
#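 Erythrocytes infected with luciferase-expressing P. falciparum were dispensed at 2% hematocrit and 0.05% parasitemia (final), then incubated with compounds 96 hours at 37 C in 5% CO2. Luminescence after detection reagent addition reported growth.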
# Sm TGR block: blocks Schistosoma mansoni thioredoxin glutathione reductase. AID 485364. 360,000 tested, 3% active. Potency, µM (highest dose often 114 µM), actives largely listed as inhibitors. Q962Y6. purified TGR, DTNB reduction, TNB absorbance 405 nm; further: nearly all actives have a fitted effect of over 60% in size
#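 TGR 20 nM + NADPH 100 uM (dispensed conc.), cpd preinc 15 min RT; start with NADPH (500 uM addition) then DTNB (15 mM addition). Kinetic TNB absorbance, 405 nm filter. Four-parameter Hill fit across titration.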
# Pf growth 48h: P. falciparum growth inhibition at 48 hours (one generation); P. falciparum luciferase growth in erythrocytes, 48 h; Potency, µM (series often up to 28.7 µM), actives largely listed as inhibitors; 310,000 tested, 5.9% active; AID 504832
#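 Luciferase-expressing P. falciparum in infected erythrocytes (2% hematocrit, 0.1% parasitemia final) in RPMI 1640/0.5% Albumax were exposed to compound for 48 hours at 37 C, 5% CO2; growth read as luminescence.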
# NS1 function inh: influenza NS1 inhibition. AID 2326. 270,000 tested, 0.4% active. Potency, µM (top dose mostly 46.1 µM); calls by dose curve; further: actives are rising curves; nearly all actives have a fitted effect of over 50% in size
#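 Read-out: OD600 growth recovery of NS1-expressing budding yeast. Cells grown overnight at 30C in -URA glucose medium, washed, resuspended and diluted 1:100 in 2% galactose assay medium, pH 6.0. Same strain lacking NS1 served as positive control.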
# AMA1-RON2 inh: disrupts binding of P. falciparum AMA1 to RON2; AlphaScreen AMA1-biotinylated RON2 peptide binding; Potency, µM (doses to about 58.2 µM), usual class: inhibitors; 360,000 tested, 0.2% active; further: nearly all actives have a fitted effect of over 45% in size
#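 AMA1 (3D7) with his tag at 25 nM final met compounds first, then biotinylated RON2 peptide at 25 nM; detection used donor plus acceptor beads, 10 µg/mL apiece, read by AlphaScreen after 30 min at room temperature.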
# A number is an active result; . = inactive; ? = inconclusive; / = no result given; [ ] = dose if it differs, or a comment. Unless noted, the call rests on the fitted dose curve; in most records, active means well fitted curve in the direction sought with a large enough effect; inconclusive means small, poorly fitted or top-dose-only effect, or another doubt; inactive means no such curve, though single readings can be large; an effect the other way counts as inactive or inconclusive.
SMILES,Pf growth 96h,Sm TGR block,Pf growth 48h,NS1 function inh,AMA1-RON2 inh
O=C(c1ccc2nc(-c3ccco3)c(-c3ccco3)nc2c1)N1CCC2(CC1)OCCO2,/,1.6µM,?,?,.
CCN(CC)c1nc2nonc2nc1N(CC)CC,4.65µM,.,.,.,.
CCOc1cccc2sc(N(CCCN(C)C)C(=O)c3ccc(C(=O)c4ccccc4)cc3)nc12,10µM,.,?,.,.
COc1cc([N+](=O)[O-])ccc1NC(=O)C[n+]1cccc(C)c1,?,.,.,.,.
COc1cc(C(=O)NC2CC(C)(C)CC(C)(C)C2)ccc1OC1CCN(C(C)=O)CC1,9.28µM,.,?,.,.
COc1ccc(C(=O)c2ccccc2)cc1,?,.,.,/,.
CCN(CC)C(=O)CSc1nc2ccc(NC(=O)CSc3nnc(COc4ccccc4C)n3C)cc2s1,9.3µM,.,?,.,.
CCNC(=S)Nc1cccc([N+](=O)[O-])c1,.,.,.,.,/
COc1ccccc1/C=C/CN1CCN(Cc2ccc(C)o2)C(CCO)C1 (stereo not given),?,45µM,?,.,.
CCOc1ccc(NS(=O)(=O)c2ccc3[nH]cc(C(=O)NCC4CCCO4)c(=O)c3c2)cc1 (stereo not given),0.029µM,.,.,.,.
COc1ccc(NC(=O)CN(c2cc(C)cc(C)c2)S(=O)(=O)c2c(C)noc2C)cc1OC,12µM,.,?,.,.
Cc1[nH]c2ccc(F)cc2c1CCN(Cc1cccnc1)C(=S)Nc1cccc(F)c1,?,.,13.1µM,/,.
O=C(Nc1ccc(Cl)cc1C(=O)c1ccccc1)c1ccccc1Br,/,.,/,/,/
COc1cc(/C=C2\C(=N)N3N=C(S(C)(=O)=O)SC3=NC2=O)ccc1OS(=O)(=O)c1ccc(C)cc1,?,.,.,.,.
CN(Cc1cc(Cl)cc(Cl)c1)CC(C(=O)c1ccccc1)c1ccccc1 (stereo not given),/,/,/,/,.
CCCCCCN(C(=O)CCCCCN1C(=O)NC(c2ccc(-c3ccccc3)cc2)C(C(=O)OCc2ccccc2)=C1C)C(C(=O)NCCCC)c1ccccn1 (stereo not given),2.3µM,?,2.9µM,.,/
CCOc1ccc(-c2nnc3sc(COc4ccccc4)nn23)cc1,12µM,.,.,.,.
CCOC(=O)C1=C(C)OC(N)=C(C#N)C1c1ccsc1 (stereo not given),.,?,.,.,.
O=C(NN1C(=O)/C(=C/c2ccc(O)c([N+](=O)[O-])c2)SC1=S)c1ccccc1Cl,.,.,.,/,?
Cc1cccc(CSCc2ccc(C(=O)O)o2)c1,.,50.1µM,.,.,.
COc1ccc(CCNC(=O)Nc2cccc([N+](=O)[O-])c2)cc1,13.1µM,.,.,/,.
O=C(Cn1nc(-c2ccco2)ccc1=O)Nc1ccc(Cl)c(Cl)c1,.,7.08µM,.,.,.
CC(C)c1ccc(Nc2ccc(C(=O)O)cc2[N+](=O)[O-])cc1,.,.,.,.,.
O=C(NCCCN1CCCC1)c1[nH]c(C(F)(F)F)nc1-c1ccccc1,/,/,/,/,.
COc1ccc(NC(=O)CN2CCN(CC(=O)Nc3ccccc3OC)CC2)c(OC)c1,.,.,.,.,.
SMILES,Pf growth 96h,Sm TGR block,Pf growth 48h,NS1 function inh,AMA1-RON2 inh
O=C(NCC(c1ccco1)N1CCN(c2ccccc2)CC1)C1CCCCC1 (stereo not given),/,/,/,/,.
COc1cc2c3c(c1)/C(=C1/SC(NC(C)=O)=NC1=O)C(=O)N3C(C)(C)C=C2C,/,40µM,.,.,.
CC1CCCC(C)N1CC(O)COCc1ccccc1F (stereo not given),.,.,.,.,.
COc1ccc(NC(=O)c2cc(-c3ccncc3)nc3ccc(Br)cc23)cc1OC,.,.,13µM,.,.
CNS(=O)(=O)c1cc(OCC(N)=O)c(C)cc1Cl,/,.,.,.,.
CC(=O)NCCn1c(SCC(=O)NCc2ccco2)nc2ccccc2c1=O,4.7µM,.,.,.,.
Cc1onc(-c2ccc(Cl)cc2Cl)c1-c1csc(N/N=C/c2ccccc2)n1,?,.,3.7µM,.,.
COc1cccc(NC(=O)CN(C)C(=O)CCSc2ccc(C)cc2)c1,.,.,10µM,/,.
CC(SCc1ccccc1)C(=O)Nc1ccccc1 (stereo not given),?,.,?,.,.
CCOC(=O)c1ccc(NC(=O)CSc2nnc(CNC(=O)c3ccco3)o2)cc1,.,.,.,.,.
Nc1ncnc2c1ncn2[C@@H]1O[C@H](CNC(=O)[C@@H]2CCCN2S(=O)(=O)c2ccc(F)cc2)[C@@H](O)[C@H]1O,/,/,/,/,.
Cc1ccc(Cl)cc1NC(=O)CN(C)S(=O)(=O)c1ccc2c(c1)n(C)c(=O)c(=O)n2C,/,.,/,/,/
COc1ccc(NC(C)=O)cc1NC(=O)c1cccc(S(=O)(=O)N2CCN(Cc3ccccc3)CC2)c1,3.7µM,.,?,/,.
O=C(Cc1ccc(S(=O)(=O)N2CCOCC2)s1)N1CCN(S(=O)(=O)c2ccc(Cl)cc2)CC1,4.7µM,.,7.4µM,/,.
COc1ccc(C2c3c(ncn(CCCO)c3=N)Oc3ccc4ccccc4c32)cc1OC (stereo not given),1.7µM,.,13µM,.,.
Nc1ccc2ccccc2c1N=Nc1ccccc1,/,/,/,/,18µM
NC(=O)CSc1oc(-c2ccco2)nc1S(=O)(=O)c1ccc(Cl)cc1,.,20µM,.,.,.
CC(C)(C)C1CC=C2C(C#N)=C(N)C(C#N)(C#N)C(c3cccs3)C2C1 (stereo not given),?,?,/,.,/
CCOc1ccc(C(=O)OCC(=O)NCC2CCCO2)cc1 (stereo not given),/,/,/,/,.
Cc1c(Cl)cccc1NS(=O)(=O)c1cccc2nsnc12,.,.,.,.,.
Cc1ccc(N(Cc2ccccc2)C(=O)c2ccc(F)c(S(=O)(=O)N3CCOCC3)c2)cc1,?,.,?,/,.
CCn1c2ccccc2c2nnc(SCCCn3c(=O)[nH]c4ccccc43)nc21,2.3µM,.,7.4µM,.,.
CN(c1ccccc1)c1cc(Br)nc(Br)c1,/,/,/,/,.
COC(=O)C1CCCN1S(=O)(=O)c1ccc2ccccc2c1 (stereo not given),/,.,10.4µM,.,.
Cc1cc(NC(=O)c2ccc(Br)o2)cc(-c2nc3ccccc3o2)c1O,/,.,/,/,/
SMILES,Pf growth 96h,Sm TGR block,Pf growth 48h,NS1 function inh,AMA1-RON2 inh
COc1ccc(-c2ccc(CCC(=O)O)n2CC(=O)Nc2cccc(C(F)(F)F)c2)cc1,/,.,/,/,/
COc1ccc(Nc2c3c(nc4ccc(NC(=O)c5cc(Cl)ccc5OC)cc24)CCCC3)cc1OC,/,.,/,/,/
COC(=O)CCC(=O)OC1(C)C(=O)C=C2C=C(C3CC3)N(Cc3ccccc3)C=C2C1=O (stereo not given),?,.,?,.,.
O=C(Nc1ccc(N2CCN(C(=O)c3ccco3)CC2)cc1)c1cc(Br)ccc1Cl,10.4µM,.,13.1µM,/,.[11.6 µM]
O=S1(=O)CC(N2CCN(CC3CC3)CC2)CN1Cc1ccc(F)cc1 (stereo not given),/,/,/,/,.
COc1ccc(OC)c(NC(=O)c2nc(S(=O)(=O)Cc3ccc(F)cc3)ncc2Cl)c1,/,3.16µM,/,/,/
Cc1sc2nc(C(C)C)nc(SCC(=O)NCc3ccco3)c2c1C,?,45µM,?,.,.

# Assay outcomes: PubChem BioAssay, National Center for Advancing Translational Sciences (NCATS)
